Spn DPM-DC inh – S. pneumoniae DPM-DC inhibitors, primary screen, biochemical, PK/LDH-coupled NADH fluorescence; AID 556, 2006; calls only at 10 µM; purified DPM-DC; hit rate 0.49% among 65,000;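 active = the 320 compounds with the highest percent inhibition in the single-dose primary screen, excluding strongly autofluorescent ones, cut at about 32% in these data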;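 also: kinetic rate of NADH fluorescence loss reporting ADP formed by the decarboxylase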
MK inhibit – S. pneumoniae MK inhibitors, primary screen, biochemical, PK/LDH-coupled NADH absorbance | mevalonate kinase [Streptococcus pneumoniae D39] | purified MK, PK/LDH-coupled NADH absorbance 340 nm | inhibition, % at 10 µM | hit rate 0.48% among 65,000;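 active = ranked among the strongest by inhibition in the single 10 µM screen, a fixed top-ranked set picked for dose follow-up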
PMK inhibit – S. pneumoniae PMK inhibitors, primary screen, biochemical, mevalonate pathway, pilot trial included. inhibition, % at 10 µM. hit rate 0.49% among 65,000. phosphomevalonate kinase (Streptococcus pneumoniae D39). purified PMK, PK/LDH-coupled NADH absorbance 340 nm. AID 539, 2006;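 active = top-ranked compounds by inhibition in the single 10 µM screen, taking a fixed number of the strongest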;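 also: 0% = full reaction with DMSO carrier and 100% = background rate without enzyme reaction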
NADH coupling – inhibitors of PK/LDH coupling enzymes, profiling panel, artefact control, biochemical, MLSMR library; coupled PK/LDH NADH assays, four targets; IC50, µM (doses to about 10 µM), without a hit: at the top dose inhibition; hit rate 0.02% among 65,000;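 active = single-dose screening hits from any of four coupled enzyme assays that gave an IC50 when retested across doses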;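 also: the DPM-DC format reads NADH fluorescence rather than 340 nm absorbance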
Fluor 339 460 – intrinsic fluorescence of library compounds, ex339/em460 – biochemical, MLSMR library, data from DPM-DC assay, artefact control, profiling panel; compound autofluorescence, ex339/em460 nm, NADH buffer; hits give high values; 1 = no-compound wells, NADH background; hit rate 5.5% among 65,000; AID 709, 2007; fluorescence fold increase at 10 µM;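 active = at 10 µM, mean starting fluorescence two-fold or more over control wells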;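 also: signal is the first read of a kinetic run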
A340 absorber – compound light absorbance at 340 nm, profiling panel, artefact control, biochemical, MLSMR library, data from PS, PMK, MK assays | compound absorbance at 340 nm, fold over control | fold change at 10 µM | 65,000 tested, under 10 active;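 active = at 10 µM dose, initial 340 nm absorbance at least 2 fold that of control wells; inactive = change under 2 fold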;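 also: initial absorbance extrapolated from kinetic A340 decline of NADH oxidation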
* hit, by the source's call; i = inactive; · = no result shown; + = active, no number. In the library only some 6.3% were active in any assay of this set; here they are far more common.

SMILES	Spn DPM-DC inh	MK inhibit	PMK inhibit	NADH coupling	Fluor 339 460	A340 absorber
CCCn1c(N)c(Sc2ccc(Cl)cc2)c(=O)n(CCC)c1=O	i	0	7	2%	1.1	1
CCc1ccc(OCc2nnc(SCC(=O)NCc3ccco3)o2)cc1	i	0	26*	9%	0.99	1
COC(=O)c1ccc2c(c1)S(=O)(=O)NC(=NCc1ccco1)S2	i	0	7	5%	1.1	1
COc1ccc(-c2nc3cccc(C)n3c2NCc2ccco2)cc1OC	·	16	2	9%	5.1*	1
CCOC(=O)N1CCN(C(=O)CN(Cc2ccccc2)S(=O)(=O)c2ccc(OC)c(C)c2)CC1	i	+	0	4%	1	0.99
c1coc(CNc2ncnc3nc[nH]c23)c1	i	14	0	5%	1.1	1
CCC(C)(C)NC(=O)C(c1ccccc1F)N(Cc1ccco1)C(=O)c1csnn1 (stereo not given)	i	0	38*	13%	1.1	1.1
CC(C)(C)NC(=O)CSc1nnc(-c2ccccn2)n1-c1ccccc1	i	3	28*	5%	1	0.98
CCOc1ccc2[nH]c(=O)c(CN(Cc3cccnc3)C(=O)Nc3ccccc3OC)cc2c1	i	1	1	6%	2*	1.2
CC12C=CC3(CN(Cc4ccccc4)C(=O)C3C1C(=O)NCc1ccco1)O2 (stereo not given)	i	3	20	8%	1	0.98
O=C(NCc1ccco1)c1cnn2c(C(F)(F)F)cc(-c3cccs3)nc12	i	10	7	8%	2.3*	1.1
CC(=O)Nc1ccc2nc(-c3ccccn3)[nH]c2c1	·	4	12	8%	3.7*	1.1
COc1cc2c(cc1NC(=O)CC1SC(N3CCCC3)=NC1=O)oc1ccccc12 (stereo not given)	i	0	14	7%	1	1
CCOC(=O)c1cc2sc(C)cc2n1CC(=O)N1CCN(C(=O)c2ccco2)CC1	i	42*	17	20%	1.1	1
CC1(C)CC(=O)C2=C(C1)N(Cc1ccco1)C(=O)C2(O)C(F)(F)F (stereo not given)	i	11	6	6%	1.1	1
N#CCSC1=Nc2ccccc2C2=NC(CCC(=O)N3CCN(c4ccccc4)CC3)C(=O)N12 (stereo not given)	i	0	13	4%	1.2	1.1
N#Cc1c(N)nc(N2CCCC2)c(C#N)c1-c1ccc(Cl)cc1	i	3	8	4%	1.1	1
COc1ccc(CNc2oc(COc3ccccc3)nc2C#N)cc1	i	5	16	7%	0.96	1
COc1ccccc1NS(=O)(=O)c1cccc2cccnc12	i	51*	5	26%	1.1	1.1
O=C(O)CCCNS(=O)(=O)c1ccc(NCc2ccccc2)c(C(=O)O)c1	i	0	14	14%	1.6	1
CCOc1ccc(-c2nnc(N)o2)cc1	i	2	10	4%	1.1	1
N#Cc1ccccc1OCC(=O)Nc1c(C(=O)C2CC2)oc2ccccc12	i	0	17	10%	2.6*	1
COc1ccc(-c2cn3cccnc3n2)cc1NC(=O)C1CCCC1	·	4	19	12%	4.8*	1.1
COc1ccc(-c2c3c(nc4sc(C(=O)Nc5cc(C)on5)c(N)c24)CCC3)cc1	+	3	7	16%	2.6*	1
COc1ccccc1CN(Cc1ccco1)S(=O)(=O)c1ccc(-n2cnnn2)c(OC)c1	i	4	2	2%	1.2	1
CC1=C(C(=O)OC(C)C)C(c2cccs2)C2=C(CCCC2=O)N1 (stereo not given)	i	4	1	2%	1.5	1.1
O=C(CCNc1ccc(F)cc1)c1ccco1	i	8	5	8%	1.1	1
